Some test systems named below: T-47D breast; BT-549 breast; MDA-MB-435 melanoma; SW-620 colon; MCF7 breast; HCT-116 colon; HCC-2998 colon; KM12 colon.
Common to all, as to test: NCI-60 one-dose screen, 48 h (100 = growth as untreated, 0 = no growth, -100 = all killed)
What all share (settings): 10 µM unless noted

Molecules are shown by their SMILES. This is part of a sample that, as a whole, favours compounds with a hit. Of some 83,000 tested, about 20% had one in any assay.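 Single-dose data. Exposure time 48 hours. Values below 10 considered active.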 Unmarked numbers belong to inactive results. The source made the active and inactive calls.

Turning to `CCOC(=O)C1=NN(c2ccccc2)C(=O)/C1=C\N1C(=O)/C(=C/c2cccc(O)c2)SC1=S`, the growth was 93% in the assay on T-47D breast; 97% with BT-549 breast; 109% in the assay with MDA-MB-435 melanoma; 97.6% with SW-620 colon; 91.8% in the assay with MCF7 breast; 88.8% in the assay on HCT-116 colon. In addition, the growth was 99.8% with HCC-2998 colon and 100% with KM12 colon.
Take `O=C(c1ccccc1)c1ccc(O)c2ncccc12`: the growth in the assay with T-47D breast was 10.6%; with BT-549 breast, 56.3%; in the assay on MDA-MB-435 melanoma, 56.7%; with SW-620 colon, 17.1%; with MCF7 breast it was 10.5%; in the assay on HCT-116 colon, 13.7%. Further, the growth was 35.8% in the assay with HCC-2998 colon and 27% in the assay on KM12 colon.
`Cc1cc(N/N=C/c2ccccn2)nc2ccccc12`: the growth in the assay on T-47D breast is 24.1%; in the assay with BT-549 breast, 15.1%; in the assay with MDA-MB-435 melanoma it was 29.6%; in the assay on SW-620 colon, 18.5%; in the assay on MCF7 breast, 14%; in the assay on HCT-116 colon, 17.6%. Besides, the growth in the assay on HCC-2998 colon is 24.7%; in the assay with KM12 colon it was 24.5%.
In the case of `CCCCCCCCCCCC1=NCCCN1CCCC`, the growth in the assay with T-47D breast was 97.4%; with BT-549 breast it was 94.6%; in the assay with MDA-MB-435 melanoma, 110%; with SW-620 colon, 97.5%; in the assay with MCF7 breast it was 91.1%; in the assay on HCT-116 colon, 83.6%. In addition, the growth was 75.7% with HCC-2998 colon and 103% in the assay with KM12 colon.
On to `OC(Cc1cc(CC(O)(C(F)(F)F)C(F)(F)F)nc(CC(O)(C(F)(F)F)C(F)(F)F)c1)(C(F)(F)F)C(F)(F)F`, for which the growth in the assay on T-47D breast is -1.31% (active); with BT-549 breast, 11.3%; with MDA-MB-435 melanoma, 0.574% (active); in the assay with SW-620 colon, 14.6%; in the assay with MCF7 breast, 4.14% (active); in the assay on HCT-116 colon, 3.99% (active). The growth with HCC-2998 colon is 23.9%; in the assay with KM12 colon, 1.25% (active).
As for `C1=C(c2ccccc2)c2ccccc2C1`, the growth was 92.7% with T-47D breast; 99.1% with BT-549 breast; 93.1% in the assay on MDA-MB-435 melanoma; 97.8% in the assay with SW-620 colon; 109% in the assay with MCF7 breast; 95.8% in the assay on HCT-116 colon. The values for the growth in the assay with HCC-2998 colon and in the assay with KM12 colon were 91% and 96.3%, respectively.
Regarding `Cc1cc(I)nc2ccccc12`, the growth in the assay on T-47D breast was 95.8%; in the assay with BT-549 breast it was 104%; in the assay on MDA-MB-435 melanoma, 112%; with SW-620 colon, 107%; in the assay with MCF7 breast, 101%; with HCT-116 colon, 106%. For the same compound, the growth in the assay with HCC-2998 colon is 103%; in the assay with KM12 colon, 115%.
Turning to `O=C(/C=C/C(Cl)(Cl)Cl)Nc1ccc(Cl)cc1`, the growth in the assay with T-47D breast is 94.6%; in the assay on BT-549 breast, 102%; in the assay with MDA-MB-435 melanoma, 105%; in the assay on SW-620 colon, 110%; in the assay on MCF7 breast, 99.8%; in the assay with HCT-116 colon, 104%. Further, the values for the growth with HCC-2998 colon and in the assay with KM12 colon were 108% and 132%, respectively.
As to `COc1ccc(C(Cn2ccnc2)Sc2ccc(Cl)c(Cl)c2)cc1` (stereo unspecified), the growth in the assay with T-47D breast was 79.3%; with BT-549 breast, 73.2%; in the assay on MDA-MB-435 melanoma, 84.1%; in the assay with SW-620 colon, 80.9%; with MCF7 breast, 79.6%; with HCT-116 colon, 48.5%. Moreover, the growth with HCC-2998 colon was 108%; in the assay on KM12 colon, 73.7%.
On to `CCN(CC)c1ccc(/C=C\C(=O)c2ccc(NC(C)=O)cc2)cc1`, for which the growth in the assay on T-47D breast is 76.3%; with BT-549 breast, 94.8%; with MDA-MB-435 melanoma, 10.9%; with SW-620 colon it was 42.5%; with MCF7 breast it was 71.3%; in the assay on HCT-116 colon, 58.6%. In addition, the results for the growth with HCC-2998 colon and in the assay with KM12 colon were 77.9% and 48.1%, respectively.
Consider `NC(CS/C(Cl)=C/Cl)C(=O)O` (stereo unspecified), for which the growth with T-47D breast was -7.75% (active); with BT-549 breast it was 51%; with MDA-MB-435 melanoma, 58.6%; in the assay with SW-620 colon, 104%; in the assay with MCF7 breast, 45.1%; with HCT-116 colon, 84.4%. Also, the growth with HCC-2998 colon is 102%; with KM12 colon it was 98.1%.
Regarding `O=C1C=Cc2ccccc2/C1=C/c1nc(-c2ccccc2)oc1O`, the growth in the assay with T-47D breast was 65.5%; in the assay on BT-549 breast, 102%; with MDA-MB-435 melanoma, 97.5%; with SW-620 colon it was 97.4%; with MCF7 breast it was 39.6%; with HCT-116 colon, 81.5%. In addition, the values for the growth in the assay with HCC-2998 colon and in the assay on KM12 colon were 129% and 92.1%, respectively.
Regarding `O=C(Nc1ccc(Cl)c(Cl)c1)Nc1ccccc1O`, the growth with T-47D breast was 50.7%; in the assay on BT-549 breast, 105%; in the assay on MDA-MB-435 melanoma, 76.2%; in the assay on SW-620 colon, 90.1%; with MCF7 breast, 51.9%; in the assay with HCT-116 colon, 60.7%. The growth with HCC-2998 colon is 80.4%; in the assay with KM12 colon, 96.5%.
As to `OCCOSCCO`, the growth with T-47D breast was 110%; in the assay with BT-549 breast, 110%; with MDA-MB-435 melanoma, 109%; with SW-620 colon, 105%; with MCF7 breast, 97.7%; in the assay on HCT-116 colon it was 102%. In addition, the growth is 111% with HCC-2998 colon and 112% in the assay on KM12 colon.
Regarding `O=C(Nc1cccc(C(F)(F)F)c1)Oc1ccc(Cl)c2cccnc12`, the growth with T-47D breast was 22%; with BT-549 breast it was 37.5%; with MDA-MB-435 melanoma, 28%; in the assay with SW-620 colon, 12.8%; in the assay on MCF7 breast, 61.1%; with HCT-116 colon, 0.974% (active). Besides, the results for the growth with HCC-2998 colon and in the assay on KM12 colon were 92.7% and 25.4%, respectively.
Consider `CCN1CCCC(Nc2cc(C)nc(/N=C(/N)Nc3ccc(Cl)c(Cl)c3)n2)C1` (stereo unspecified), for which the growth is -49.2% (active) with T-47D breast; -59.5% (active) in the assay on BT-549 breast; -51.7% (active) in the assay with MDA-MB-435 melanoma; -59.3% (active) in the assay with SW-620 colon; -73.5% (active) in the assay with MCF7 breast; -54.9% (active) in the assay on HCT-116 colon. For the same compound, the growth is -71.5% (active) with HCC-2998 colon and -14.8% (active) in the assay with KM12 colon.
`CN(C)CCN(C)CC(C)(C)C(=O)/C=C/c1ccc(Cl)c(Cl)c1`: the growth in the assay with T-47D breast was -56.7% [100 µM] (active); with BT-549 breast, -96% [100 µM] (active); in the assay with MDA-MB-435 melanoma, -96.5% [100 µM] (active); with SW-620 colon, -81.1% [100 µM] (active); in the assay on MCF7 breast, -66.4% [100 µM] (active); with HCT-116 colon, -93.4% [100 µM] (active). Also, the values for the growth in the assay on HCC-2998 colon and with KM12 colon were -90.4% [100 µM] (active) and -93.4% [100 µM] (active), respectively.
